Rows were chosen to be rich in hits. Some 1.3% of all compounds tested hit in one or more screens of this group.
MCL1-BIM inh: inhibitors of MCL1 binding to BIM-BH3, primary screen, biochemical, fluorescence polarization; Induced myeloid leukemia cell differentiation protein Mcl-1 (Homo sapiens), Q07820; GST-MCL1 / FITC-Bim-BH3 fluorescence polarization; inhibition, % at 10.9 µM; actives 0.68% (n = 320,000);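 active = inhibition above the mean inhibition of all tested compounds plus 3 SD, set per campaign, cut at about 40% in these data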;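 note: 0% = DMSO wells and 100% = unlabeled Bim-BH3 peptide control; higher means more loss of mP so more displacement of Bim peptide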
Bcl-xL primary: inhibitors of human Bcl-xL, primary screen, biochemical, fluorescence polarization, HTS. Bcl-2-like protein 1 (Homo sapiens), Q07817. GST-Bcl-xL / FITC-Bim BH3 peptide fluorescence polarization. inhibition, % at 10.9 µM. actives 0.7% (n = 320,000). AID 2129, 2009;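 active = inhibition above the mean of all tested compounds plus 3 SD, cutoff set per campaign, cut at about 30% in these data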;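 note: 0% = DMSO wells and 100% = unlabeled Bim-BH3 peptide competitor; inhibitors lower millipolarization by displacing the labeled peptide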
EBV gp42 inh: Epstein-Barr virus gp42 inhibitors, primary screen, biochemical, uHTS, fluorescence polarization; Glycoprotein 42 (Epstein-Barr virus (strain AG876)), Q1HVG2; Fluorescence polarization binding assay, mP read-out; inhibition, % (tested at 21.74 µM); actives 0.42% (n = 220,000); AID 1085, 2008; in the data active = inhibition above about 50%
MEX-5 binding: MEX-5 zinc finger RNA-binding disruptors – biochemical, C. elegans, fluorescence polarization, MLPCN library, primary screen; Zinc finger protein mex-5 (Caenorhabditis elegans), Q9XUB2; MEX-5/FITC-TCR2 RNA binding; hits give low values; activity score (negative = inhibition of binding), % at 10 µM; actives 0.38% (n = 300,000); AID 1832, 2009;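 active = inhibition past about -25% in most replicates, and total fluorescence under double the plate's negative control median, limit read from the data; inconclusive = replicates evenly split on the limit, or fluorescence at least double controls; inactive = too little inhibition in most replicates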;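 note: 0% = DMSO and -100% = 5 µM competing unlabeled TCR2 RNA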
GLD-1 RNA inh: GLD-1/TGE RNA complex disruptors, primary screen, biochemical, fluorescence polarization. purified GLD-1 + fluorescein TGE RNA. inhibition, % at 5.96 µM. actives 0.44% (n = 320,000). AID 2280, 2010;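 active = percent inhibition above a per-plate cutoff, the plate mean of test compounds plus 3 SD, cut at about 30% in these data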;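 note: 0% = DMSO wells with GLD-1 and probe and 100% = wells lacking GLD-1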
Target sequence (Q17339 whole entry, looked up): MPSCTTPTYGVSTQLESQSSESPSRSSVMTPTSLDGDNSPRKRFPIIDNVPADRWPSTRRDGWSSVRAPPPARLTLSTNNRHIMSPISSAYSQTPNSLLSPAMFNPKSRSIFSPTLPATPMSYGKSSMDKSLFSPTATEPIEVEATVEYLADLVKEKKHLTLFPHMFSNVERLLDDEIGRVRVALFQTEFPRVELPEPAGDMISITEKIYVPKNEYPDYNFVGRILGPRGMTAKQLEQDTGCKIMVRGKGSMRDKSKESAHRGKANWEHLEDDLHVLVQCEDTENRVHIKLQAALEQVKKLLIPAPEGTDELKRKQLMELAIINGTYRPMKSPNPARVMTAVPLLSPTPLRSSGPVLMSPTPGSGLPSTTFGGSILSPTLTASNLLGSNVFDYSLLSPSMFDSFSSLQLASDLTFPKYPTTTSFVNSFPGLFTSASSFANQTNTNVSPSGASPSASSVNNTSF
Starred values were filed as active, the others as inactive; ? = inconclusive; nt = no result given.

SMILES	MCL1-BIM inh	Bcl-xL primary	EBV gp42 inh	MEX-5 binding	GLD-1 RNA inh
CC(C)(C)c1ccc(C(=O)NCC(=O)N2CCC3(CC2)NCCc2[nH]cnc23)cc1	1	0	nt	3	-2
Cc1ccc(CSc2nnc3c(n2)OC2(Nc4ccccc4-3)C(=O)Nc3ccc(F)cc32)cc1 (stereo unspecified)	-1	5	151*	-1	3
CNCCCOc1cccc(OC(C)C)c1	-3	-1	-21	-2	-3
CSCCC(NC(=O)c1ccco1)C(=O)Nc1ccc(C)cn1 (stereo unspecified)	-2	4	nt	-2	4
COc1ccc(NC(=O)/C=C/c2ccco2)cn1	16	12	8	-4	10
CC(=O)Nc1ccc(S(=O)(=O)N2CCN=C2SCc2ccccc2C)cc1	1	2	nt	1	3
C=CC1=C2C=C(C3CC3)N(CCCN(CC)CC)C=C2C(=O)C(C)(OC(=O)c2ccco2)C1=O (stereo unspecified)	39	41*	nt	-8	15
CC(Oc1cc2oc(=O)c3c(c2cc1Cl)CCCC3)C(=O)NCc1cccnc1 (stereo unspecified)	-1	5	nt	-1	-2
Cn1ncc(N)c1C(=O)Nc1cccc(C(F)(F)F)c1	7	41*	-4	-2	4
CCOc1cc(S(=O)(=O)NCCCN2CCOCC2)ccc1F	-3	1	nt	-4	6
Cc1cccc(Nc2nc(-c3ccc(O)c(O)c3)cs2)n1	27	9	nt	-3	9
CCc1cccc(C)c1NC(=O)c1ccccc1	-1	-1	1	-4	6
O=C(O)c1ccc([N+](=O)[O-])c(CS(=O)(=O)c2ccccc2)c1	2	5	nt	2	6
O=C(ONc1ccc(N=NC(=O)c2ccccc2O)cc1)c1ccccc1	23	12	89*	-1	8
CCSc1nc2sc3c(c2c(=O)[nH]1)CCCC3	-1	1	66*	1	-12
CCN(CC)c1ccc(/C=N/NC(=O)c2cccc(S(=O)(=O)Nc3ccccc3OC)c2)c(O)c1	-19	-10	-87	-31*	-31
Cc1cc(C)c(NC(=O)COC(=O)c2ccncc2)c(C)c1	nt	nt	nt	nt	-1
CCC(C)(C)NC(=O)c1cc([N+](=O)[O-])ccc1N1CCOCC1	-5	2	-7	-1	-9
CN1C(=O)NC(c2cccc(F)c2)C2=C1CC(C)(C)CC2=O (stereo unspecified)	4	36*	nt	1	-7
CCN1CCN(C(=O)c2ccc3c(=O)n(Cc4ccccc4OC)c(=S)[nH]c3c2)CC1	-4	-2	-12	-29*	4
CNCc1ccccc1Sc1cccc(O)c1	-6	4	-3	0	4
CCCCN(C(=O)c1c(-c2ccccc2)noc1C)c1c(N)n(CCC)c(=O)[nH]c1=O	nt	nt	nt	nt	-3
Cc1ccc(S(=O)(=O)c2c(N)n(CCCN(C)C)c3nc4ccccc4nc23)cc1	10	6	1	0	1
CCc1c(C)nc(SCC(=O)c2cccs2)c(C#N)c1C	-7	-1	-20	-34*	-24
COc1ccc2c(Cl)c(C(=O)N/N=C3\CCCC(=O)C3)sc2c1	23	40*	-81	0	129*
SMILES	MCL1-BIM inh	Bcl-xL primary	EBV gp42 inh	MEX-5 binding	GLD-1 RNA inh
CCn1nc(NC(=O)CC(C)C)c2cc3cccc(C)c3nc21	1	137*	nt	0	7
CCCNc1nc(Cl)nc(NC(C)(C)C)n1	0	3	-7	0	-2
O=C(O)C1=CC(=C(c2ccc(O)c(C(=O)O)c2)c2ccc(O)c(C(=O)O)c2)C=CC1=O	108*	76*	nt	nt	92*
Oc1cc2c(cc1O)C(c1ccccc1)CNCC2 (stereo unspecified)	13	19	nt	-30*	1
CCOc1ccc(NC(=O)/C(C#N)=C/c2ccc(N3CCCC3)c(C)c2)cc1	-46	-23	94*	nt	-40
COc1ccccc1CN(C(=O)CCl)C(C(=O)NC1CCCCC1)c1ccncc1 (stereo unspecified)	29	30*	4	nt	25
Oc1c(Cl)cc(Cl)cc1Sc1cc(Cl)cc(Cl)c1O	53*	20	46	-4	-2
CCOC(=O)Cc1csc(NC(=O)CSc2nc(=O)[nH]c3c2CCCC3)n1	4	6	nt	0	7
CCOC(=O)c1c[nH]c(=O)c(Br)c1O	-3	5	0	-3	6
CCC/C=N/NC(=O)C1COc2ccccc2O1 (stereo unspecified)	2	98*	-16	3	9
CN1CCc2c(sc3c2C(=O)NC(c2ccccc2)N3)C1 (stereo unspecified)	34	41*	-57	-10	5
CN(C)c1cccc2c1c(NS(=O)(=O)c1cn(C)cn1)nn2C	9	16	nt	-30*	6
C[C@H](NC(=O)C1CC(=O)N(c2ccc3c(c2)OCO3)C1)C(=O)NC1CCCC1 (stereo partly specified)	1	5	nt	-2	-3
Cc1ccccc1C(=O)Nc1ccnn1C1CCN(C(C)Cc2ccccc2F)CC1 (stereo unspecified)	42*	39*	nt	-15	4
CC1=NOC(=O)/C1=C\c1ccc(-c2cc(Cl)ccc2Cl)o1	6	3	95*	-2	1
CCC1C2CN(C(C)=O)CC=C2C(C#N)=C(N)C1(C#N)C#N (stereo unspecified)	22	19	-6	-4	13
Clc1cccc(CSc2nc3ccncc3[nH]2)c1	1	4	-8	-52*	7
N#C/C(=C\c1ccc(O)c([N+](=O)[O-])c1)c1nc2ccccc2s1	nt	nt	2	-5	nt
CN(C)C=Nc1nc2ccccc2nc1N1CCCC1	41*	43*	0	3	17
Cc1ccc2c(ccc[n+]2CC(=O)c2ccccc2)c1	20	24	13	-3	-20
Cc1cc(C)c(NC(=S)N(CCCN2CCOCC2)Cc2cccnc2)c(C)c1	8	2	16	-1	-5
CCCCCCc1cc2cc(S(=O)(=O)c3ccc(F)cc3)c(=O)oc2cc1O	1	10	-8	1	60*
COc1ccc(S(=O)(=O)N2CCCCC2)cc1NC(=O)CCNC(=O)c1ccccc1Cl	28	32*	nt	nt	8
O=C(O)c1cccc(CN2C(=O)c3ccccc3C2=O)c1	-3	4	nt	0	-5
CC(C)Cc1nnc(NC(=O)CCC(=O)N2CC(C)CC(C)C2)s1 (stereo unspecified)	7	1	nt	-27*	2
CN(C)[C@@H]1C(=O)C(C(=O)NCN2CCCC2)=C(O)[C@@]2(O)C(=O)C3=C(O)c4c(O)cccc4[C@@](C)(O)C3CC12 (stereo partly specified)	nt	nt	71*	nt	nt
Cc1ccc(-c2nc3s/c(=C\c4ccco4)c(=O)n3n2)cc1	18	9	-32	-1	7

Bioassay records: PubChem BioAssay, several laboratories
